{
  "source": "PubChem BioAssay",
  "data": [
    {"target": "Epidermal growth factor receptor (Homo sapiens) (UniProt P00533)", "sequence (P00533 whole entry, looked up)": "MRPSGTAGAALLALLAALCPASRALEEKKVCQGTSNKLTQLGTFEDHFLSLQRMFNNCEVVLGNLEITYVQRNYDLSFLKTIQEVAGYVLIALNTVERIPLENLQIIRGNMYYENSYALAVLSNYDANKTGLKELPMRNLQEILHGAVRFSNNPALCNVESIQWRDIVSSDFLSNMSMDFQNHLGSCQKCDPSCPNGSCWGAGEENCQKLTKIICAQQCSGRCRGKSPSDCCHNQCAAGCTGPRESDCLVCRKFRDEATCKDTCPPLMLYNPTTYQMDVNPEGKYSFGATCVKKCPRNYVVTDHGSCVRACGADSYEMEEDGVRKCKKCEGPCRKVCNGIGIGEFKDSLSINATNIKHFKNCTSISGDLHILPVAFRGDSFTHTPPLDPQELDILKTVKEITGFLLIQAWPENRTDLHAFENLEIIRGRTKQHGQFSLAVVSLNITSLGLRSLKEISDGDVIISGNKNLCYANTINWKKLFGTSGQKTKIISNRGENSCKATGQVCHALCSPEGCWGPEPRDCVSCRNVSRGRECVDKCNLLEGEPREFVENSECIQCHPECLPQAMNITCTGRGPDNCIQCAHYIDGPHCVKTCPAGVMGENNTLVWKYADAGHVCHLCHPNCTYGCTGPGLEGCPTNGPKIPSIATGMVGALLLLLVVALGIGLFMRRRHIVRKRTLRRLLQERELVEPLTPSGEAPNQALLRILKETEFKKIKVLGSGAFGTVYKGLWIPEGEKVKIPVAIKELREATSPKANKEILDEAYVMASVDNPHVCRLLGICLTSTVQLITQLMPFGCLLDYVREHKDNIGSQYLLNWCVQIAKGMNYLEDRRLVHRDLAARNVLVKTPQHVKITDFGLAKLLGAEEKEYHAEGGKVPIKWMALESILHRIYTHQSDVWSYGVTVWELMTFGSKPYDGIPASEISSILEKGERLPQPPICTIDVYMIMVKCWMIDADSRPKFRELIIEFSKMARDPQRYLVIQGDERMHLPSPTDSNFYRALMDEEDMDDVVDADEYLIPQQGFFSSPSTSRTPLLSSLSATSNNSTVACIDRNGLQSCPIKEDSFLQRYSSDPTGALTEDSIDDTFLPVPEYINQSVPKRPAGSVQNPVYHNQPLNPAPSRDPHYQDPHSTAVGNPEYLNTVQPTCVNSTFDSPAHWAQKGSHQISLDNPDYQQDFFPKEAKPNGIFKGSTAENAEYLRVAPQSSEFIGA", "test": "compounds binding epidermal growth factor receptor – biochemical, small-molecule microarray, 635 nm fluorescence, primary screen (AID 1104);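 also: score merges 667 nm emission intensity with spot signal to noise over triplicate slides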", "conditions": "EGFR binding, higher = more signal", "values": [
      {"smiles": "CON=C(C)CCN1CCCCc2nc(C)c(C)cc21", "composite z-score": 0.657},
      {"smiles": "CO[C@@H](C1CCCCC1)[C@@H](C)[C@H](OCc1cccc(Br)c1)[C@@H](C)CO", "composite z-score": 0.823},
      {"smiles": "O=C1CCCC=C1C(O)COCc1ccccc1", "note": "(centres undefined)", "composite z-score": -0.137},
      {"smiles": "C=CC[C@@H]1C=C[C@H](ON=CC[C@@H]2C=C[C@H](OC(C)=O)[C@@H](COC(C)=O)O2)[C@@H](CO)O1", "composite z-score": 0.661},
      {"smiles": "C[C@]12CCC3c4ccc(OCC5CO5)cc4CCC3C1CC[C@@H]2O", "note": "(some centres undefined)", "composite z-score": 0.182},
      {"smiles": "COC(=O)[C@@H]1CC[C@H](C)[C@@H](c2ccc(Br)cc2)N1C[C@@H](O)CN=[N+]=[N-]", "composite z-score": 0.532},
      {"smiles": "O=C1CCCC=C1C(O)C1CCCCC1", "note": "(centres undefined)", "composite z-score": 0.309},
      {"smiles": "CCOC(=O)[C@H](CC(C)C)NC(=O)CCC1CC(OC(=O)NCc2ccc3c(c2)OCO3)CC2(CCCC(COC(=O)NCCc3ccccc3OC)O2)O1", "note": "(some centres undefined)", "composite z-score": 0.461}
    ]},
    {"target": "Follistatin-related protein 3 (Homo sapiens) (UniProt O95633)", "sequence (O95633 whole entry, looked up)": "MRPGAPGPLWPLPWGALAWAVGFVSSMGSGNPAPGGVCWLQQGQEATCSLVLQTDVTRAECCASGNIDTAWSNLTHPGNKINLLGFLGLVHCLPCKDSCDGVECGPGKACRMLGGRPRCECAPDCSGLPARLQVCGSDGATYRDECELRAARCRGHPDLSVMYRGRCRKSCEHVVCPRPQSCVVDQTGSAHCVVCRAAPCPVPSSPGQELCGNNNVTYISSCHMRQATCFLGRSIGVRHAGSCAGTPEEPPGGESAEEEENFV", "test": "compounds binding follistatin-related protein 3 – biochemical, small-molecule microarray, 635 nm fluorescence, primary screen (AID 1105);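 also: score merges emission near 667 nm and signal to noise per printed spot across three slides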", "conditions": "FSTL3 binding, higher = more signal", "values": [
      {"smiles": "COC(=O)[C@H](C)NC(=O)CCC1CC(OC(=O)NCCc2ccc(F)cc2)CC2(CCCC(COC(=O)NCC3CCCCC3)O2)O1", "note": "(some centres undefined)", "composite z-score": 1.08},
      {"smiles": "COc1ccc2c(c1)O[C@@H](c1cccc(C(F)(F)F)c1)[C@H](O)C2=O", "composite z-score": 0.416},
      {"smiles": "CCOC(=O)[C@H](Cc1ccccc1)NC(=O)CCC1CC(OC(=O)NCc2ccc3c(c2)OCO3)CC2(CCCC(COC(=O)NCCOc3ccccc3)O2)O1", "note": "(some centres undefined)", "composite z-score": 1.31},
      {"smiles": "CC(=O)OC[C@H]1O[C@@H](ON=C(C)C)[C@H](OC(C)=O)[C@@H](OC(C)=O)[C@@H]1OC(C)=O", "composite z-score": -1.57},
      {"smiles": "CCOC(=O)[C@H](Cc1ccccc1)NC(=O)CCC1CC(OC(=O)NCc2ccc3c(c2)OCO3)CC2(CCCC(COC(=O)NCCc3ccc(Cl)cc3)O2)O1", "note": "(some centres undefined)", "composite z-score": 0.69},
      {"smiles": "O=C1C=C[C@@H](O)[C@@H]2[C@@H]3C(=O)N(Cc4ccccc4)C(=O)[C@@H]3CC[C@@H]12", "composite z-score": 0.353},
      {"smiles": "COC(=O)C1=C(C)N(Cc2ccccc2)C2=C3C(=O)OCC[C@@H]3[C@@](O)(C(=O)OC)C(=O)N2[C@@H]1c1ccccc1", "composite z-score": 0.495},
      {"smiles": "CCCNC(=O)OC[C@H]1O[C@H](CCON=C[C@@H](NS(=O)(=O)c2ccc(C)cc2)[C@H](C)C=CCC(=O)OC)C=C[C@@H]1Oc1ccc(OC)cc1", "composite z-score": -0.293},
      {"smiles": "CC=CC1=C(CO)[C@H](O)[C@H]2O[C@H]2[C@@H]1O", "composite z-score": 0.608},
      {"smiles": "COc1ccc(O[C@H]2C=C[C@@H](C#Cc3ccccc3)O[C@@H]2CO)cc1", "composite z-score": -0.0229},
      {"smiles": "COC(=O)[C@@H]1CC[C@H](C)[C@@H](c2ccc(C)cc2)N1C(=O)c1ccc(C=NOC[C@H]2O[C@H](c3ccccc3)C=C[C@@H]2Oc2ccc(OC)cc2)cc1", "composite z-score": -0.189},
      {"smiles": "CON=C1c2cc(OC)ccc2O[C@H](c2cccc(OC)c2)[C@H]1O", "composite z-score": 0.81},
      {"smiles": "C[C@@H]1CC[C@H]2C(=O)OC(Cc3ccccc3)CN2[C@H]1c1ccc(Br)cc1", "note": "(some centres undefined)", "composite z-score": 0.141},
      {"smiles": "C=CCOCC1CN2[C@@H](CC[C@@H](C)[C@@H]2c2ccc(Br)cc2)C(=O)O1", "note": "(some centres undefined)", "composite z-score": -0.293},
      {"smiles": "COc1ccc(COC(=O)NN=C2C[C@@H](O)[C@@H](O)[C@@H]3[C@@H]4C(=O)N(Cc5ccccc5)C(=O)[C@@H]4CC[C@@H]23)cc1", "composite z-score": 0.253},
      {"smiles": "COC(=O)[C@H](C)NC(=O)CCC1CC(OC(=O)NCCc2ccc(F)cc2)CC2(CCCC(COC(=O)NCCOc3ccccc3)O2)O1", "note": "(some centres undefined)", "composite z-score": 0.781},
      {"smiles": "COC(=O)[C@H](C)NC(=O)CCC1CC(OC(=O)NCCc2ccc(F)cc2)CC2(CCCC(COC(=O)NCCc3ccccc3OC)O2)O1", "note": "(some centres undefined)", "composite z-score": 1.16},
      {"smiles": "CCOC(=O)[C@H](CC(C)C)NC(=O)CCC1CC(OC(=O)NCc2ccc3c(c2)OCO3)CC2(CCCC(COC(=O)NCCC(C)C)O2)O1", "note": "(some centres undefined)", "composite z-score": 0.115},
      {"smiles": "C=C(C)C(=O)OC[C@H]1CN2[C@@H](CC[C@@H](C)[C@@H]2c2ccc(Br)cc2)C(=O)O1", "composite z-score": -0.214},
      {"smiles": "CO[C@@H]1COC(=O)[C@H](COCc2ccccc2)NC(=O)CC=C[C@@H](C)[C@H](OC)COC(=O)[C@@H](C)NC(=O)CC=C[C@H]1C", "composite z-score": 0.754},
      {"smiles": "O=C1C[C@H](c2ccccc2)[C@H](c2ccc(Br)cc2)O1", "composite z-score": -0.093},
      {"smiles": "CC(CCN1CCCc2nc(C)c(C)cc21)=NO[C@H](C)c1cn([C@H](CO)Cc2ccccc2)nn1", "composite z-score": 0.761},
      {"smiles": "COC(=O)[C@@H]1CC[C@H](C)[C@@H](c2ccc(Br)cc2)N1C(=O)C(F)(F)F", "composite z-score": -0.324},
      {"smiles": "CC(CCN1CCCc2nc(C)c(C)cc21)=NOC[C@@H](O)COCc1ccco1", "composite z-score": 1.6},
      {"smiles": "C#CCCCON=C1C[C@@H](O)[C@@H](O)[C@@H]2[C@@H]3C(=O)N([C@@H](C)c4ccccc4)C(=O)[C@@H]3CC[C@@H]12", "composite z-score": -0.447},
      {"smiles": "O=C1C2=CC[C@H]3C(=O)N(Cc4ccccc4)C(=O)[C@H]3[C@H]2[C@H](O)[C@@H]2O[C@H]12", "composite z-score": -0.1},
      {"smiles": "CC(CCC(=O)OC[C@H]1O[C@H](C#Cc2ccccc2)C=C[C@@H]1Oc1ccc(C)cc1)=NOC(C)CN1CCCCc2nc(C)c(C)cc21", "note": "(some centres undefined)", "composite z-score": -0.159},
      {"smiles": "CCOC(=O)NN=C1C[C@@H](O)[C@@H](O)[C@@H]2[C@@H]3C(=O)N(CC)C(=O)[C@@H]3CC[C@H]12", "composite z-score": -0.188},
      {"smiles": "CON=C(C)CCN1CCCCc2nc(C)c(C)cc21", "composite z-score": 0.507},
      {"smiles": "CO[C@@H](C1CCCCC1)[C@@H](C)[C@H](OCc1cccc(Br)c1)[C@@H](C)CO", "composite z-score": 0.171},
      {"smiles": "O=C1CCCC=C1C(O)COCc1ccccc1", "note": "(centres undefined)", "composite z-score": -0.171},
      {"smiles": "C=CC[C@@H]1C=C[C@H](ON=CC[C@@H]2C=C[C@H](OC(C)=O)[C@@H](COC(C)=O)O2)[C@@H](CO)O1", "composite z-score": 1.17},
      {"smiles": "C[C@]12CCC3c4ccc(OCC5CO5)cc4CCC3C1CC[C@@H]2O", "note": "(some centres undefined)", "composite z-score": 0.239},
      {"smiles": "COC(=O)[C@@H]1CC[C@H](C)[C@@H](c2ccc(Br)cc2)N1C[C@@H](O)CN=[N+]=[N-]", "composite z-score": 0.0985},
      {"smiles": "O=C1CCCC=C1C(O)C1CCCCC1", "note": "(centres undefined)", "composite z-score": 0.324},
      {"smiles": "CCOC(=O)[C@H](CC(C)C)NC(=O)CCC1CC(OC(=O)NCc2ccc3c(c2)OCO3)CC2(CCCC(COC(=O)NCCc3ccccc3OC)O2)O1", "note": "(some centres undefined)", "composite z-score": 1.01}
    ]}
  ]
}
